# Experimental data published in the supplement of paper PMC8728848.
# Shown is part of a subset that was picked to be rich in the strongest signals.
# B1: pilr alpha (protein)
# chain: MLYGVTQPKHLSASMGGSVEIPFSFYYPWELATAPDVRISWRRGHFHRQSFYSTRPPSIHKDYVNRLFLNWTEGQKSGFLRISNLQKQDQSVYFCRVELDTRSSGRQQWQSIEGTKLSIT
# Assays:
# Assay in all cases: glycan array binding signal (z-score within array); higher = stronger binding
# Conditions in all cases: glycan notation: IUPAC condensed, linker removed
# [1] = molecular target: Fuc(a1-2)Gal(b1-4)GlcNAc(b1-2)Man(a1-3)[Fuc(a1-2)Gal(b1-4)GlcNAc(b1-2)Man(a1-6)]Man(b1-4)GlcNAc(b1-4)[Fuc(a1-6)]GlcNAc
# Outline: (§1)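 Glycan array data were curated from 3228 arrays in the Consortium for Functional Glycomics database and kept only where the protein sequence was available. Glycan names were converted to IUPAC-condensed notation, and columns mapping to the same glycan were averaged. The binding signal is a within-array Z-score, averaged across arrays of the same protein sequence at different concentrations or buffers and across linkers. Negative Z-scores can be read as non-binding.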
# [2] = molecular target: Fuc(a1-2)[GalNAc(a1-3)]Gal(b1-3)GlcNAc(b1-3)GalNAc
# Outline: as §1
# [3] = molecular target: Fuc(a1-2)[GalNAc(a1-3)]Gal(b1-4)[Fuc(a1-3)]GlcNAc(b1-3)GalNAc
# Outline: as §1
# [4] = molecular target: Fuc(a1-3)[Gal(b1-4)]GlcNAc(b1-2)Man(a1-3)[Fuc(a1-3)[Gal(b1-4)]GlcNAc(b1-2)Man(a1-6)]Man(b1-4)GlcNAc(b1-4)GlcNAc
# Outline: as §1
# [5] = molecular target: Gal(a1-3)Gal(b1-3)GlcNAc
# Outline: as §1
# [6] = molecular target: Gal(a1-3)Gal(b1-3)GlcNAc(b1-2)Man(a1-3)[Gal(a1-3)Gal(b1-3)GlcNAc(b1-2)Man(a1-6)]Man(b1-4)GlcNAc(b1-4)GlcNAc
# Outline: as §1
# [7] = molecular target: Gal(a1-3)Gal(b1-4)[Fuc(a1-3)]GlcNAc(b1-2)Man(a1-3)[Gal(a1-3)Gal(b1-4)[Fuc(a1-3)]GlcNAc(b1-2)Man(a1-6)]Man(b1-4)GlcNAc(b1-4)GlcNAc
# Outline: as §1
# [8] = molecular target: Gal(a1-3)GalNAc
# Outline: as §1
# [9] = molecular target: Gal(a1-3)[Gal(a1-4)]Gal(b1-4)GlcNAc
# Outline: as §1
# [10] = molecular target: Gal(a1-4)Gal(b1-4)Glc
# Outline: as §1
# [11] = molecular target: Gal(a1-4)Gal(b1-4)GlcNAc(b1-3)Gal(b1-4)Glc
# Outline: as §1
# [12] = molecular target: Gal(b1-3)GalNAc(b1-4)Gal(b1-4)Glc
# Outline: as §1
# [13] = molecular target: Gal(b1-3)GlcNAc(b1-3)Gal(b1-3)GlcNAc
# Outline: as §1
# [14] = molecular target: Gal(b1-3)GlcNAc(b1-3)Gal(b1-4)[Fuc(a1-3)]GlcNAc(b1-6)[Gal(b1-3)GlcNAc(b1-3)]Gal(b1-4)Glc
# Outline: as §1
# [15] = molecular target: Gal(b1-3)GlcNAc6S
# Outline: as §1
# [16] = molecular target: Gal(b1-3)[Fuc(a1-4)]GlcNAc(b1-6)GalNAc
# Outline: as §1
# [17] = molecular target: Gal(b1-4)GlcNAc
# Outline: as §1
# [18] = molecular target: Gal(b1-4)GlcNAc(b1-3)Gal(b1-4)GlcNAc(b1-3)Gal(b1-4)GlcNAc(b1-3)Gal(b1-4)GlcNAc(b1-2)[Gal(b1-4)GlcNAc(b1-3)Gal(b1-4)GlcNAc(b1-3)Gal(b1-4)GlcNAc(b1-3)Gal(b1-4)GlcNAc(b1-6)]Man(a1-6)[Gal(b1-4)GlcNAc(b1-3)Gal(b1-4)GlcNAc(b1-3)Gal(b1-4)GlcNAc(b1-3)Gal(b1-4)GlcNAc(b1-2)Man(a1-3)]Man(b1-4)GlcNAc(b1-4)[Fuc(a1-6)]GlcNAc
# Outline: as §1
# [19] = molecular target: GalNAc(a1-3)Gal
# Outline: as §1
# [20] = molecular target: GalNAc(b1-3)Gal(a1-4)Gal(b1-4)GlcNAc
# Outline: as §1
# [21] = molecular target: GalNAc(b1-3)Gal(a1-6)Gal(b1-4)Glc
# Outline: as §1
# [22] = molecular target: GalNAc(b1-4)GlcNAc
# Outline: as §1
# [23] = molecular target: GalNAc(b1-6)GalNAc
# Outline: as §1
# [24] = molecular target: Glc(a1-6)Glc(a1-6)Glc
# Outline: as §1
# [25] = molecular target: GlcNAc(a1-4)Gal(b1-4)GlcNAc(b1-3)Gal(b1-4)[Fuc(a1-3)]GlcNAc(b1-3)Gal(b1-4)[Fuc(a1-3)]GlcNAc
# Outline: as §1
# [26] = molecular target: GlcNAc(b1-3)Gal(b1-4)GlcNAc
# Outline: as §1
# [27] = molecular target: GlcNAc(b1-3)Gal(b1-4)GlcNAc(b1-2)Man(a1-3)[GlcNAc(b1-3)Gal(b1-4)GlcNAc(b1-2)Man(a1-6)]Man(b1-4)GlcNAc(b1-4)GlcNAc
# Outline: as §1
# [28] = molecular target: GlcNAc(b1-3)Gal(b1-4)GlcNAc(b1-2)[GlcNAc(b1-3)Gal(b1-4)GlcNAc(b1-6)]Man(a1-6)[GlcNAc(b1-3)Gal(b1-4)GlcNAc(b1-2)Man(a1-3)]Man(b1-4)GlcNAc(b1-4)GlcNAc
# Outline: as §1
# [29] = molecular target: GlcNAc(b1-3)Gal(b1-4)GlcNAc(b1-3)Gal(b1-4)GlcNAc(b1-2)Man(a1-3)[GlcNAc(b1-3)Gal(b1-4)GlcNAc(b1-3)Gal(b1-4)GlcNAc(b1-2)Man(a1-6)]Man(b1-4)GlcNAc(b1-4)GlcNAc
# Outline: as §1
# [30] = molecular target: Man(a1-2)Man(a1-6)[Man(a1-3)]Man(a1-6)[Man(a1-2)Man(a1-2)Man(a1-3)]Man(b1-4)GlcNAc(b1-4)GlcNAc
# Outline: as §1
# [31] = molecular target: Neu5Ac(a2-3)Gal(b1-3)GalNAc
# Outline: as §1
# [32] = molecular target: Neu5Ac(a2-3)Gal(b1-3)GalNAc(b1-4)[Neu5Ac(a2-8)Neu5Ac(a2-3)]Gal(b1-4)Glc
# Outline: as §1
# [33] = molecular target: Neu5Ac(a2-3)Gal(b1-4)GlcNAc(b1-3)Gal(b1-4)GlcNAc(b1-3)Gal(b1-4)GlcNAc
# Outline: as §1
# [34] = molecular target: Neu5Ac(a2-3)Gal(b1-4)GlcNAc(b1-6)[Gal(b1-3)]GalNAc
# Outline: as §1
# [35] = molecular target: Neu5Ac(a2-3)Gal6S(b1-4)GlcNAc
# Outline: as §1
# [36] = molecular target: Neu5Ac(a2-3)[GalNAc(b1-4)]Gal(b1-4)GlcNAc
# Outline: as §1
# [37] = molecular target: Neu5Ac(a2-3)[GalNAc(b1-4)]Gal(b1-4)GlcNAc(b1-3)GalNAc
# Outline: as §1
# [38] = molecular target: Neu5Ac(a2-6)Gal(b1-4)GlcNAc(b1-2)[Neu5Ac(a2-6)Gal(b1-4)GlcNAc(b1-6)]Man(a1-6)[Neu5Ac(a2-6)Gal(b1-4)GlcNAc(b1-2)Man(a1-3)][GlcNAc(b1-4)]Man(b1-4)GlcNAc(b1-4)GlcNAc
# Outline: as §1
# [39] = molecular target: Neu5Ac(a2-6)Gal(b1-4)GlcNAc(b1-3)Gal(b1-4)GlcNAc(b1-3)Gal(b1-4)GlcNAc(b1-2)Man(a1-3)[Neu5Ac(a2-6)Gal(b1-4)GlcNAc(b1-3)Gal(b1-4)GlcNAc(b1-3)Gal(b1-4)GlcNAc(b1-2)Man(a1-6)]GalNAc
# Outline: as §1
# [40] = molecular target: Neu5Ac(a2-6)GalNAc
# Outline: as §1
# [41] = molecular target: Neu5Ac(a2-6)GalNAc(b1-4)GlcNAc
# Outline: as §1
# [42] = molecular target: Neu5Ac(a2-8)Neu5Ac(a2-3)[Gal(b1-3)GalNAc(b1-4)]Gal(b1-4)Glc
# Outline: as §1
# [43] = molecular target: Neu5Ac(b2-6)Gal(b1-4)GlcNAc
# Outline: as §1
# [44] = molecular target: Neu5Gc(a2-6)GalNAc
# Outline: as §1
binder,measurement,setting,value
B1,glycan array binding signal (z-score),[1],0.117
same,glycan array binding signal (z-score),[2],-0.147
same,glycan array binding signal (z-score),[3],6.68
same,glycan array binding signal (z-score),[4],-1.03
same,glycan array binding signal (z-score),[5],0.373
same,glycan array binding signal (z-score),[6],-0.319
same,glycan array binding signal (z-score),[7],-0.503
same,glycan array binding signal (z-score),[8],2.27
same,glycan array binding signal (z-score),[9],7.86
same,glycan array binding signal (z-score),[10],1.77
same,glycan array binding signal (z-score),[11],-0.604
same,glycan array binding signal (z-score),[12],2.46
same,glycan array binding signal (z-score),[13],-0.764
same,glycan array binding signal (z-score),[14],0.008
same,glycan array binding signal (z-score),[15],-0.425
same,glycan array binding signal (z-score),[16],-0.479
same,glycan array binding signal (z-score),[17],-0.271
same,glycan array binding signal (z-score),[18],2.72
same,glycan array binding signal (z-score),[19],0.654
same,glycan array binding signal (z-score),[20],2.72
same,glycan array binding signal (z-score),[21],-0.342
same,glycan array binding signal (z-score),[22],8.03
same,glycan array binding signal (z-score),[23],0.632
same,glycan array binding signal (z-score),[24],-0.27
same,glycan array binding signal (z-score),[25],0.876
same,glycan array binding signal (z-score),[26],-0.07
same,glycan array binding signal (z-score),[27],0.049
same,glycan array binding signal (z-score),[28],1.61
same,glycan array binding signal (z-score),[29],1.68
same,glycan array binding signal (z-score),[30],-0.021
same,glycan array binding signal (z-score),[31],-0.231
same,glycan array binding signal (z-score),[32],-0.149
same,glycan array binding signal (z-score),[33],-0.173
same,glycan array binding signal (z-score),[34],-0.533
same,glycan array binding signal (z-score),[35],-0.007
same,glycan array binding signal (z-score),[36],-0.65
same,glycan array binding signal (z-score),[37],0.118
same,glycan array binding signal (z-score),[38],0.09
same,glycan array binding signal (z-score),[39],1.89
same,glycan array binding signal (z-score),[40],-0.546
same,glycan array binding signal (z-score),[41],-0.492
same,glycan array binding signal (z-score),[42],-0.167
same,glycan array binding signal (z-score),[43],-0.768
same,glycan array binding signal (z-score),[44],-0.353
